This passage reports inhibition results from PubChem BioAssay AID504329 (Southern Research Specialized Biocontainment Screening …, 2011).

The structures appear in SMILES notation. Hit rate of the full screen: of about 340,000 compounds, about 1,000 (0.29%) were called active. A selection follows. Potency and affinity values are given separately. A number with no mark means an inactive call. No stated cut-off is given here; in the data, inconclusive means inhibition above about 27% without an active follow-up result; inactive means below that.

This test is described as follows: H1N1 influenza NS1A inhibitors, functional cell based assay (AID 504329). The following applies: percent inhibition, at 12.5 µM, active compounds read high.
As a reminder, the inhibition is the change of the read-out against control, counted positive when it falls. Consider `CCN(CC)S(=O)(=O)c1ccc2oc(Nc3ccccc3)nc2c1`, for which the inhibition is 10.4%.

As to `[O-]c1c[n+](-c2ccc(-[n+]3cc([O-])on3)cc2)no1`, the inhibition is 3.68%.

Take `Cc1ccnc2c1ccc1ccccc12`: the inhibition is -14.1%.

Regarding `Cc1ccc2c(C)ccc(O)c2n1`, the inhibition is -11%.

On to `Cc1cccc2cccnc12`, for which the inhibition is -13.9%.

As to `Cc1c(C)c2cccnc2c2ncccc12`, the inhibition is 3.77%.

For `Cc1n[nH]c(=O)c2c(NC(=O)CSc3nc4ccccc4c(=O)n3-c3ccc(OC(F)F)cc3)oc(C)c12`, the inhibition was -4.1%.

With `CC(=O)N(C)C1=Nc2ccc(Cl)cc2C(c2ccccc2)=[N+]([O-])C1`, the inhibition was -5.29%.

In the case of `CCN(Cc1ccccc1)C(=O)COC(=O)CNS(=O)(=O)c1ccc(C)cc1`, the inhibition is -5.52%.

`CN(NC(=O)c1ccco1)c1nc2ccccc2nc1C(F)(F)F`: the inhibition is -6.87%.

As for `Cc1cc(-c2ccc(C)c(S(=O)(=O)Nc3cccc(CN4CCCC4)c3)c2)on1`, the inhibition was -3.07%.

`COc1ccccc1NC(=O)Nc1ccccc1C(=O)NCCCN1CCOCC1`: the inhibition was -12.4%.

As for `CCOc1ccc(N2CC(C(=O)N3CCCc4ccccc43)CC2=O)cc1` (centres undefined), the inhibition is 0.32%.

Consider `Cc1ccc(S(=O)(=O)N2CCOCC2)cc1NC(=O)C1=NN(c2ccccc2)C(=O)CC1`, for which the inhibition was -4.05%.

`Oc1cccc(Nc2c3ccccc3nc3ccccc23)c1`: the inhibition is 8.39%.

Consider `CCN(CC)CCn1c2ccccc2c2nc3ccccc3nc21`, for which the inhibition is -13.6%.

On to `Cc1ccccc1N1CCN(C2CCCN(C(=O)c3snnc3C)C2)CC1` (centres undefined), for which the inhibition was -10.7%.

As for `O=C1Nc2ccc(Br)cc2/C1=N\N=C\C1=C(N2CCOCC2)C(=C/c2ccccc2)/CC1`, the inhibition was 20.8%.

As for `O=CC1=C(N2CCOCC2)/C(=C\c2ccccc2)CC1`, the inhibition was -9.74%.

On to `Cc1ccc(S(=O)(=O)CCC(=O)OCCOc2cccc(Br)c2)cc1`, for which the inhibition was -115%.

`Cc1cccc(OCCOC(=O)c2c(-c3ccccc3)noc2C)c1`: the inhibition was -11.5%.

Regarding `COc1ccc(S(=O)(=O)NCc2cccnc2)cc1NC(=O)c1ccccc1C`, the inhibition is -8.44%.

Consider `CS(=O)(=O)N(CC(=O)Nc1ccccc1-c1ccccc1)c1ccc(F)cc1`, for which the inhibition was 1.39%.

As to `O=C(Nc1cccc(Cl)c1)c1ccc(-n2cncn2)c([N+](=O)[O-])c1`, the inhibition was 2.4%.

For the compound `CC(C(=O)OCC(=O)c1ccccc1)N1C(=O)c2ccccc2C1=O` (centres undefined), the inhibition is -4.62%.

For the compound `CC(=O)c1cc2c(cc1NC(=O)C1CCC1)OCO2`, the inhibition was 10.9%.

On to `C/C(=N\N=c1/sc2ccccc2n1C)c1ccc(N2CCOCC2)cc1`, for which the inhibition was -7.4%.

For `Cn1c(=Nc2ccc(N3CCOCC3)cc2)ccc2ccccc21`, the inhibition is -15.9%.

`Cn1c(N)c(C(=O)CSc2nnc3n2CCCCC3)c(=O)n(C)c1=O`: the inhibition was -13.2%.

For `CCOc1ccc(CNCCCSc2ncccn2)cc1`, the inhibition was 4.75%.

For `CCOC(=O)N1CCN(C(=O)c2ccc3nc(-c4ccccc4)c(-c4ccccc4)nc3c2)CC1`, the inhibition is 2.02%.

On to `O=C(Nc1nc(-c2cccs2)cs1)c1ccc([N+](=O)[O-])o1`, for which the inhibition is -3.14%.

For `Cc1ccc(-c2csc(NC(=O)c3ccc([N+](=O)[O-])o3)n2)cc1`, the inhibition was 6.86%.

On to `O=C(Nc1nc(-c2ccccn2)cs1)c1cc2ccccc2o1`, for which the inhibition was 25.1%.

In the case of `Cc1ccc(C(=O)Nc2nc(-c3cccnc3)cs2)o1`, the inhibition is -17%.

Regarding `COc1ccccc1C(=O)Nc1ccc2c(c1)n(C)c(=O)n2C`, the inhibition is -3.88%.

Regarding `CC(C)CN(C(=O)c1ccc(C(F)(F)F)cc1)c1c(N)n(CC(C)C)c(=O)[nH]c1=O`, the inhibition was -4.85%.

Consider `CCCCNC(=S)Nc1ccc2nc(N3CCN(CC)CC3)cc(C)c2c1`, for which the inhibition was 9.06%.

With `COc1ccc(OCCCC(=O)Nc2ccc(OC)c(S(=O)(=O)N3CCOCC3)c2)cc1`, the inhibition is -7.67%.

Take `CNC(=O)c1ccc(Nc2nnc(C)c3ccccc23)cc1`: the inhibition is -2.75%.

For the compound `O=C1NCCN1CCN1C(=O)c2ccccc2NC1c1ccccc1` (centres undefined), the inhibition is -24.1%.

Consider `CCn1c(/C=C2\C(=O)N(C(C)C)c3ccccc32)nc2ccccc2c1=O`, for which the inhibition was -0.25%.

On to `CC(C)N1C(=O)/C(=C/c2nc3ccccc3c(=O)n2-c2ccccc2)c2ccccc21`, for which the inhibition was 27.7%.

Turning to `CC(C)Sc1cc(N2CCCC2)nc(-c2ccccc2)n1`, the inhibition was -8.52%.

For `COc1ccc(CNC(=O)C2CCCN2C(=O)NC2CCCCC2)cc1` (centres undefined), the inhibition was 8.99%.

With `COc1ccc(S(N)(=O)=O)cc1N(C)S(=O)(=O)c1ccccc1`, the inhibition is -8.33%.

Take `NC1=NC(=Nc2cccc(S(N)(=O)=O)c2)c2ccccc21`: the inhibition was -7.83%.

Consider `O=CN1CCc2scc[n+]2-c2ccccc21`, for which the inhibition was -18.5%.

Turning to `C=CCNC(=S)N/N=C(\C)c1ccc(OC)cc1`, the inhibition is 1.71%.

Consider `C/C(=N\NC(=S)Nc1ccc(C)cc1)c1cccc(N)c1`, for which the inhibition was 3.24%.

For `COc1ccccc1NC(=O)C/C(C)=N/NC(=O)c1ccccn1`, the inhibition was 12.6%.

As to `COc1ccccc1NC(=S)Nc1ccccn1`, the inhibition is -3.02%.

For the compound `C/C(=N\NC(=O)CCCNc1ccc(C)cc1)c1ccccn1`, the inhibition was -0.81%.

Consider `CCCCCC(=O)N/N=C(\C)c1ccccn1`, for which the inhibition was 5.83%.

Turning to `C=CCNC(=S)N/N=C(\C)c1cccnc1`, the inhibition was 1.12%.

With `C/C(Cc1ccccc1)=N\NC(=O)c1ccccn1`, the inhibition is -7.02%.

As for `CC1(C)Oc2ccc(C(=O)NC3CCCC3)cc2N(CC(=O)NC2CCCCC2)C1=O`, the inhibition is -5.58%.

Regarding `Cc1cc(C)nc(Nc2ccccc2Cl)n1`, the inhibition was -3.84%.

As to `CN(CC(=O)Nc1ccc2c(c1)OCO2)S(=O)(=O)c1ccc(F)cc1`, the inhibition was 0.79%.

In the case of `S=C(NCCc1ccccn1)Nc1cccc(Cl)c1`, the inhibition was -6.8%.

Turning to `C/C(=N\NC(=S)Nc1cccc(C)c1)c1ccccc1`, the inhibition is 2.46%.

Take `S=C(NCc1ccccn1)Nc1cccc(Cl)c1`: the inhibition was 10.7%.

In the case of `Cc1cccc(NC(=S)Nc2ccccn2)c1`, the inhibition is 3.18%.

`Cc1nc(-c2ccc(Cl)cc2)sc1C(=O)O`: the inhibition is -5.39%.

Consider `O=C1COc2ccc(S(=O)(=O)N3CCN(c4ccccc4)CC3)cc2N1`, for which the inhibition was 6.48%.

For `CN(CC(=O)N1CCN(C2CCCCC2)CC1)S(=O)(=O)c1cccc2nsnc12`, the inhibition was 0.79%.

As to `CC(Sc1nnc(-c2cccnc2)o1)C(=O)NC1CCCC1` (centres undefined), the inhibition is -4.28%.

Turning to `Nc1ccc(N=Nc2ccc(N)cc2)cc1`, the inhibition was -2.48%.

As for `c1cnc2ccc(-c3ccc4ncccc4c3)cc2c1`, the inhibition is 2.05%.

Consider `Nc1ccc2ncccc2c1`, for which the inhibition is 7.98%.

With `Nc1ccc(N=Nc2ccccc2)cc1`, the inhibition was 10.5%.

As to `Cc1ccc2ncccc2c1`, the inhibition was -1.21%.

With `CC(=O)N(C)c1ccc(N=Nc2ccc3ncccc3c2)cc1`, the inhibition was 18.9%.

`CC(C)CN(C(=O)c1ccc(=O)n(C)n1)c1c(N)n(Cc2ccccc2)c(=O)[nH]c1=O`: the inhibition is -3.79%.

Consider `COc1ccccc1NS(=O)(=O)c1cccc(NC(=O)c2cncc(Br)c2)c1`, for which the inhibition is -6.77%.

On to `COc1cccc(Oc2c(C)oc3c(CN4CCOCC4)c(O)ccc3c2=O)c1`, for which the inhibition is 8.63%.

As to `Cn1c(N)c(C(=O)CSc2nc3ccccc3c(=O)n2Cc2ccccc2)c(=O)n(C)c1=O`, the inhibition is 10.1%.

Regarding `Cc1ccc(CNC(=O)CCC2CCCN(Cc3c(C)nn(C(C)C)c3C)C2)o1` (centres undefined), the inhibition was 7.13%.

Take `Cc1ccc(Cn2c(C(CO)Nc3nc(-c4ccc(Cl)c([N+](=O)[O-])c4)cs3)nc3ccccc32)cc1` (centres undefined): the inhibition is 1.74%.

Consider `O=C(Cc1cccs1)Nc1nnc(SCC(=O)NC2CCCCC2)s1`, for which the inhibition is 3.29%.

`C=CCNc1nc(-c2ccccc2)c(C(=O)OCC)cc1C#N`: the inhibition is 10.4%.

Consider `Oc1ccccc1-c1nc(NC2CCCC2)c2ccccc2n1`, for which the inhibition was -9.82%.

Regarding `CCN(CC)c1nc(-c2ccccn2)nc(-c2ccccc2)c1C#N`, the inhibition was 2.62%.

As for `C=CCNc1cc(C(F)(F)F)nc(-c2ccccn2)n1`, the inhibition is -12.7%.

With `Cc1nnc(-c2ccccc2)nc1N(C)C`, the inhibition was -13.6%.

Consider `CC(C)Nc1nc(-c2ccccc2)nnc1-c1ccccc1`, for which the inhibition is -7.91%.

Consider `CC(C)Nc1nc(-c2ccccn2)nc(-c2ccccc2)c1C#N`, for which the inhibition is 1.07%.

With `c1ccc(-c2nc(NC3CCCC3)c3ccccc3n2)cc1`, the inhibition was -1.14%.

With `CC(C)c1ccc(NC(=S)Nc2ccc3[nH]c(=O)[nH]c3c2)cc1`, the inhibition was 1.94%.

On to `Cc1ccc(S(=O)(=O)N2CCOCC2)cc1NS(=O)(=O)c1ccc(F)c(F)c1`, for which the inhibition is -3.51%.

Take `Cc1c(C(=O)Nc2ccccc2)c2cc(O)ccc2n1Cc1ccccc1`: the inhibition was -3.07%.

`O=C1CCCN1CCC1CCN(C2CC(=O)N(Cc3ccc(N4CCCC4=O)cc3)C2=O)CC1` (centres undefined): the inhibition was 18.3%.

As to `COc1ccc(OC)c(C(=O)CN2CCN(S(=O)(=O)c3ccc(Br)cc3)CC2)c1`, the inhibition was 0.97%.

In the case of `NC(=O)c1nsc(C(=O)N(c2ccc(F)cc2)C(C(=O)NC2CCCC2)c2ccncc2)c1N` (centres undefined), the inhibition was 7.29%.

Take `CC1CCC2(CC1)C(Nc1cccc(Cl)c1)=NC(=S)N2CC#N` (centres undefined): the inhibition is 11.2%.

As for `NC(=O)c1c(NC(=O)Cn2nc(C(=O)O)c3ccccc3c2=O)sc2c1CCC2`, the inhibition was 0.19%.

In the case of `CCOC(=O)c1c(NC(=O)CSc2nncn2C)sc(C)c1C`, the inhibition was -1.87%.

For `COc1ccc(Oc2nc(-c3ccccn3)ncc2OC)cc1`, the inhibition is 7.31%.

In the case of `COc1cnc(-c2ccccn2)nc1Oc1ccccc1`, the inhibition is 10.4%.
